In all, about 68,000 compounds went through this assay and about 2,700 (4%) showed an effect of 50% or more. Shown is part of a subset that was picked to be rich in strong results.
tested on: Plasmodium berghei; experiment: Screen against P. berghei liver stage (PbLuc), transformed with Luciferase, at 2uM; format: functional, HepG2; conditions: tested at 2 uM

SMILES	INHIBITION [%]
CN1CC(=O)N(c2ccsc2)CC12CCN(C(=O)c1ccc[nH]1)C2 (stereo not given)	53.98
COCCCN1CCN(C(=O)C(c2cccc(F)c2)N(C)C)CC1 (stereo not given)	60.13
COC(=O)NCC1CCC2(CCNCC2)O1 (stereo not given)	61.7
COc1ncccc1C(=O)NCCn1cnc(C)cc1=O	-7.16
CCc1nnc(C2Cc3ccccc3CN2Cc2cc(C)no2)o1 (stereo not given)	56.89
COCCOc1ccccc1C(=O)NCCN(C)C(C)C	27.5
Cc1ccc(OCC(O)COC2CCOCC2)c(Cl)c1 (stereo not given)	-2.35
O=C(Nc1ccccc1)N1CCN(Cc2noc(C3CC3)n2)CC1	31.7
COCC(=O)N1CCC(Oc2cccc(C)c2)CC1	58.53
COCC1c2c(cnn2CC2CC2)CCN1Cc1ccc(OC)cc1 (stereo not given)	-4.92
O=C(c1ccc(NC2CC2)nc1)N1CCCC(n2ccnc2)C1 (stereo not given)	-5.3
O=C(CCc1nc(Cl)n[nH]1)N1CCC2(CCCN(CC3CCC3)C2=O)C1 (stereo not given)	57.34
c1cc(-c2cnccn2)cc(-c2ccn(CCN3CCCCC3)n2)c1	11.33
CCOc1ccc(Cl)cc1C1CCCCN1 (stereo not given)	14.61
CCC(CC)c1cc(CNC(=O)N2CCCC(N(C)C)C2)on1 (stereo not given)	28.23
CN1CCN(Cc2nnc(C3CCN(C4CCCCC4)CC3)n2C)CC1	26.81
Cc1cccc(CNC(Cc2ccsc2)c2nc(C)c(C)s2)n1 (stereo not given)	8.75
O=C(C1CC1)N1CCN(c2ccc(-n3cncn3)nn2)CC1	42.14
Cc1cccc(C(=O)NC2CCN(c3cnn(C)c3)C2=O)n1 (stereo not given)	1.22
CN(C)c1ncccc1NC(=O)COC1CCCC1	35.13
Clc1ccccc1CCn1ccnc1-c1cn(C2CCNCC2)nn1	-30.83
O=C(C1CC1)N1CCN2C[C@@H](CO)[C@H](c3ccccc3)[C@H]2C1	14.45
CC(=O)c1c(F)cccc1NCC(O)C(C)(C)C (stereo not given)	53.44
CCN(C(=O)CN(CC(N)=O)C(C)C)C1=CCCC1	25.21
CC(C)(C)n1nc(C2CC2)cc1C(=O)NC1CCN(CC(N)=O)CC1	40.97
CN(C)C(=O)[C@H]1C[C@H]2OCC[C@H]2N(Cc2ccc(F)cc2)C1	35.38
COCC1CC2(CCN(C(=O)c3oc4ccccc4c3C)CC2)CO1 (stereo not given)	5.15

SMILES	INHIBITION [%]
Cc1cnc(CN(Cc2ccc(Cl)s2)C2CCN(C)C2)o1 (stereo not given)	14.83
Cc1ccc(CN2CCOC3(CCN(C(=O)C4CCOC4)CC3)C2)cc1 (stereo not given)	69.37
COCC(NC(=O)c1ccc[nH]1)c1cccc(C(F)(F)F)c1 (stereo not given)	11.28
O=C(Nc1cc(F)ccc1OCC1CCCO1)c1ccoc1 (stereo not given)	-27.04
CCOCCN1CCN(Cc2cccc(C(=O)N(C)C)c2)CC1C (stereo not given)	30.29
O=C(Cc1ccccn1)N1CCc2c(O)nc(-c3cnccn3)nc2C1	56.57
CCCc1noc(CCC(=O)Nc2cc(C(F)(F)F)c[nH]c2=O)n1	43.44
CNc1ccnc(N2C[C@H]3CC[C@@H](C2)N(CCOC)C3=O)n1	40.51
O=C(N1CCOCC1)N1CCc2ncc(CN3CCCCC3)n2CC1	56.25
CN(C)C(=O)CN1C[C@H]2CC[C@@H](C1)N(Cc1cccc(Cl)c1Cl)C2	-14.32
CCCc1nnc(C(=O)N(C)Cc2cnc3ccccn23)o1	-2.89
O=C(c1cc2c(s1)CCC2)N1CCCC1Cn1cccn1 (stereo not given)	17.39
Cc1ncccc1CNc1ccc(OCCO)nc1	3.49
COCCN1CCOCC12CCN(C(=O)c1ccncc1)CC2	-41.59
CCn1cc(NC(=O)NCC(c2cccc(F)c2)N(C)C)cn1 (stereo not given)	-41.59
c1ccc(N2CC[C@@H]3CN(Cc4ccncc4)CCO[C@@H]3C2)cc1	-19.36
Cc1cc(C)c(CNC(=O)c2ccc3c(c2)CCC3)c(=O)[nH]1	58.52
Cc1cc(C(=O)N2CCC3(CC2)CN(CCN(C)C)C(=O)O3)nc(C)n1	59.03
N#CCC(=O)NCc1nnc2n1CCN(Cc1ccco1)C2	-4.53
O=C(CCc1ccccc1)NCC1CCN(Cc2ccsc2)CC1	13.22
CCc1ccc(S(=O)(=O)N2CCCC3(CCCN3S(C)(=O)=O)C2)cc1 (stereo not given)	28.41
CCOC(=O)CNC(=O)NCc1cc(C)n(-c2ccccc2OC)c1C	7.91
Cn1ccc(C(=O)NCc2ccc(N3CCCC3)nc2)cc1=O	9.3
Cc1cccc(C(=O)NCc2ccnc(N(C)C)c2)n1	-11.1
CN(Cc1ccc(C#N)cc1)CC1CCS(=O)(=O)C1 (stereo not given)	54.78
Cn1cnnc1C1CCCN(c2nc3ccccc3o2)C1 (stereo not given)	44.25
Cc1nc(CN(C)C2CCN(CCn3cc(C#N)cn3)C2)no1 (stereo not given)	-27.5

SMILES	INHIBITION [%]
COc1cc(CNC(=O)Nc2nnc(C(C)C)s2)ccc1O	-33.43
Cc1cc(C)n(CC2CN(Cc3nc(C4CC4)no3)CCO2)n1 (stereo not given)	37.31
CCOCC(O)CN1CCN(C(=O)c2cnc3n[nH]c(C)c3c2)CC1 (stereo not given)	21.89
CCN(CC)S(=O)(=O)CC(=O)Nc1ccsc1	64.08
CC(C)CNc1nccc(-c2cnc3sc(Cl)cn3c2=O)n1	-24.85
CN(Cc1ccsc1)C(=O)c1n[nH]c(N)c1-c1ccccc1	8.75
CC(=O)N1CCC(C(=O)N(CC(F)F)c2cccc(Cl)c2)CC1	23.06
Cc1ocnc1C(=O)N1CCCC1c1ccc(C(=O)N2CCSCC2)s1 (stereo not given)	9.31
O=C(c1ccc(Br)o1)N1CCN(Cc2ccc(F)cc2)CC1	10.22
c1ncn(CCNC2CCCN(Cc3noc(C4CC4)n3)C2)n1 (stereo not given)	54.29
Cc1cccc(OCCC(=O)N2CCCN(CC(N)=O)CC2)c1C	-5.2
COc1ccc(NC(=O)Cn2ccc3c(=O)n(C)ccc32)cc1OC	52.61
O=C(CCOc1ccccc1)N1CCCC(n2cncn2)C1 (stereo not given)	33.5
Cc1ncc(CN(C)C(=O)Nc2cccc(C(=O)N3CCOCC3)c2)s1	15.68
COC[C@@H]1CC[C@H]2[C@H](CCN2S(=O)(=O)c2cccc(F)c2)O1	9.46
Cc1cncc(Oc2ccc(CN)cc2)n1	32.31
Cc1nc(N2CCN(C(=O)c3ccncc3)CC2)c2c(n1)c(C)nn2C	4.87
CCN1C(=O)CO[C@@H]2CN(C(=O)C3CCOCC3)C[C@H]21	18.31
CCOc1cccc(CNC(=O)c2cnn(CC)c2C(F)(F)F)c1	40.97
FC(F)(F)c1nc(NC2CCCC2)c2ccccc2n1	15.52
COCCn1cc(C(=O)N2CCCC2c2cccc(C)c2)ccc1=O (stereo not given)	9.5
c1cnn(CC2CN(Cc3ccc(-n4ccnc4)cc3)CCO2)c1 (stereo not given)	53.03
CN(CC(=O)Nc1ccncc1)C1CCCN(c2cccnn2)C1 (stereo not given)	7.13
Fc1cccc(N2CCCC3(CN(Cc4cccnc4)CCO3)C2)c1 (stereo not given)	-18.59
Cc1ccsc1CN1C[C@@H]2CN(Cc3cccnc3)CCO[C@@H]2C1	4.26
Cc1cc(CN2CCc3nc(N4CCOCC4)nc(O)c3CC2)c(C)s1	22.84
CC(C)NC(=O)N1CCC(c2nnc3n2CCNC3)CC1	13.28

SMILES	INHIBITION [%]
COc1ccc(F)cc1C(=O)N1CC(c2ccncc2)C1	-26.81
CN(Cc1ccco1)[C@@H]1CN(Cc2cccnc2)C[C@@H]2CCCO[C@@H]21	29.36
CN(CC(=O)N1CCOC(CCc2ccccc2)C1)Cc1ccccn1 (stereo not given)	3.94
CSC1=Nc2c(cnn2-c2cccc(Cl)c2)C2=NCCCN12	18.15
Cc1nc(C)n(Cc2cccc(NC(=O)N(C)CCC(C)O)c2)n1 (stereo not given)	-3.2
CN(c1ncc(S(N)(=O)=O)s1)C1CCC1	27.17
O=C(c1ccncn1)N1CCC[C@]2(C[C@H](OCC3CC3)CO2)C1	16.78
CS(=O)(=O)NCc1cc(-c2cc(F)cc(F)c2)nc(N2CC[C@H](O)C2)n1	4.66
NC(=O)C(NC1CCN(CC2CCCCC2)CC1)c1ccc(F)cc1 (stereo not given)	65.76
COCCNC(=O)[C@H]1C[C@@H]2CCN(c3nncs3)C[C@H]2O1	21.08
COc1cccc(OCCNCc2c(C)nn(C)c2N(C)C)c1	-14.3
Cc1ccc(S(=O)(=O)NC(=O)CCOCc2ccccc2)s1	53.13
CC(C)(C)C(O)CN1CCN(Cc2cccc(C#N)c2)CC1 (stereo not given)	-4.89
Cc1ccc(F)cc1NC(=O)C1CCCN1C(=O)C(C)C (stereo not given)	15.27
CC(C)(C)c1nc(CN2CCC(N3CCCCC3)CC2)no1	40.47
Cc1cc(C)c2cc(C(=O)N3CCNC(=O)C3)[nH]c2c1	19.48
Cn1cc(CN2CCc3c(CNC(=O)C4CC4)cncc3C2)cn1	-5.13
COc1ccc2c(OCC(=O)NC(C)(C)C)ccnc2c1	-3.8
C=C(C)COc1cccc(CN(C)C(C)c2ccncn2)c1 (stereo not given)	53.17
CC(C)(C)n1nc(C(=O)NC2CCN(CC(N)=O)CC2)cc1C1CC1	52.74
CN(C)C1CCN(C(=O)CCc2cc(Br)cs2)CC1	41.05
Cc1nc(-c2c(-c3ccccc3)ncn2CCCN2CCOCC2)c[nH]1	64.9
O=C(NC1CC1)c1cn(C2CCN(c3cc(C4CC4)ncn3)CC2)nn1	-26.81
COc1ccccc1OCCNCc1c(C(C)C)nn(C)c1N(C)C	7.64

Reference: ChEMBL document CHEMBL4513216, “Probing the Open Global Health Chemical Diversity Library for Multistage-Active Starting Points for Next-Generation Antimalarials” (ACS Infect Dis, 2020)
